# Reference: PubChem BioAssay (NCATS)
# Inconclusive results are not listed. Calls of active or inactive are those of the source. Calls follow the shape of the dose curve; as a rule, active = well fitted cell-killing curve with a large enough effect; inconclusive = small, poorly fitted or top-dose-only effect, or effect the other way; inactive = no such curve, though single readings can be large or run the other way.
# Assay: Quantitative High-Throughput drug screen in 47 multiple myeloma cell lines against the NCATS MIPE library collection: MM1R_ATCC cell viability assay (AID 1918981)
# Details: MM1R multiple myeloma cells, CellTiter-Glo viability, 48 h; series mostly up to 45.8 µM
# In short: (§1)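 ATP-based luminescence (CellTiter-Glo, 5 min RT incubation) quantified surviving cells following two days' treatment with MIPE 4.0 agents at 37 °C, 5% CO2.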
# Also: nearly all actives have a fitted effect of over 35% in size.
# Potency is read from the fitted curve at half-maximal effect.
row,Compound,Potency
1,CC[C@H]1OC(=O)[C@H](C)C(=O)[C@H](C)[C@@H](O[C@H]2O[C@H](C)C[C@H](N(C)C)[C@@H]2O)[C@](C)(OC)C[C@@H](C)C(=O)[C@H](C)[C@H]2N(CCCCn3cnc(-c4cccnc4)c3)C(=O)O[C@]12C,16.6 µM (active)
2,COC(=O)C1=CO[C@@H](O)[C@@H]2C(CO)=CC[C@@H]12,18.7 µM (active)
3,CC(=O)O[C@]1(C(C)=O)CC[C@@H]2[C@@H]3C[C@H](C)C4=CC(=O)CC[C@]4(C)[C@H]3CC[C@@]21C,20.9 µM (active)
4,CC=C(C)C(=O)O[C@H]1C(C)=C[C@]23C(=O)[C@@H](C=C(CO)[C@@H](O)[C@]12O)[C@H]1[C@@H](C[C@H]3C)C1(C)C,18.7 µM (active)
5,Nc1nc(F)nc2c1ncn2[C@@H]1O[C@H](COP(=O)(O)O)[C@@H](O)[C@H]1O,18.7 µM (active)
6,CO[C@H]1C[C@@H]2CC[C@@H](C)[C@@](O)(O2)C(=O)C(=O)N2CCCC[C@@H]2C(=O)O[C@H]([C@H](C)C[C@@H]2CC[C@H](OP(C)(C)=O)[C@H](OC)C2)CC(=O)[C@H](C)C=C(C)[C@@H](O)[C@@H](OC)C(=O)[C@H](C)C[C@H](C)C=CC=CC=C1C,inactive
7,O=c1cc(-c2ccccc2)oc2cc(O)c(O)c(O)c12,23.5 µM (active)
8,O=C1NC(=O)C(=Cc2ccc(-c3ccc(F)cc3)o2)S1,2.09 µM (active)
9,OC[C@H]1O[C@@H](Oc2cc(O)cc(C=Cc3ccc(O)cc3)c2)[C@H](O)[C@@H](O)[C@H]1O,inactive
10,CC(C)(C)c1cc(C(=O)O)c(NC(=O)Nc2ccc3[nH]ncc3c2)s1,inactive
11,COc1ccc(C2CC(c3ccccc3)=NN2c2ccc(S(N)(=O)=O)cc2)cc1 (stereo not given),16.6 µM (active)
12,Cc1ccc([C@@H]2O[C@H](CO)[C@@H](O)[C@H](O)[C@@H]2O)cc1Cc1ccc(-c2ccc(F)cc2)s1,18.7 µM (active)
13,CN(C)CCC=C1c2ccccc2COc2ccc(CC(=O)O)cc21,inactive
14,CO[C@H]1C[C@@H]2CC[C@@H](C)[C@@](O)(O2)C(=O)C(=O)N2CCCC[C@@H]2C(=O)O[C@H]([C@@H](C)C[C@@H]2CC[C@H](O)[C@H](OC)C2)CC(=O)[C@H](C)C=C(C)[C@@H](O)[C@@H](OC)C(=O)[C@H](C)C[C@H](C)C=CC=CC=C1C,inactive
15,CC=CCC=CCCC(=O)[C@H]1O[C@@H]1C(N)=O,18.7 µM (active)
16,CC1(C)CCC2=C(O1)c1ccccc1C(=O)C2=O,23.5 µM (active)
17,CCCCCNC(=O)N1CCC(CN(Cc2ccc(Cl)cc2)Cc2ccc([N+](=O)[O-])s2)C1 (stereo not given),14.8 µM (active)

# Assay: Quantitative High-Throughput drug screen in 47 multiple myeloma cell lines against the NCATS MIPE library collection: LP1_DSMZ cell viability assay (AID 1918982)
# Details: LP1 myeloma viability, CellTiter-Glo ATP luminescence, 48 h; series mostly up to 45.8 µM
# In short: as §1
row,Compound,Potency
1,CCOC(CN1C(=O)[C@](CC(=O)Nc2ccc(C)cc2)(NC(=O)Nc2ccc(C)cc2)c2ccccc21)OCC,inactive
2,C=C1C(=O)OC(CCCCCCCC)C1C(=O)O (stereo not given),inactive
3,CCNc1cc(NC2CCC(O)CC2)nc(Nc2ccc3c(ccn3Cc3ccccc3)c2)n1 (stereo not given),20.9 µM (active)
4,CC(C)(C)c1cc(C(=O)O)c(NC(=O)Nc2ccc3[nH]ncc3c2)s1,inactive
5,CN(C)CCC=C1c2ccccc2COc2ccc(CC(=O)O)cc21,inactive
6,CC1(C)CCC2=C(O1)c1ccccc1C(=O)C2=O,20.9 µM (active)
7,CCCCCNC(=O)N1CCC(CN(Cc2ccc(Cl)cc2)Cc2ccc([N+](=O)[O-])s2)C1 (stereo not given),29.6 µM (active)

# Assay: Quantitative High-Throughput drug screen in 47 multiple myeloma cell lines against the NCATS MIPE library collection: KMS28PE_JCRB cell viability assay (AID 1918983)
# Details: KMS28PE multiple myeloma viability, CellTiter-Glo ATP, 48 h; series mostly up to 45.8 µM
# In short: as §1
row,Compound,Potency
1,COc1cccc2c1CCCC2CCCN1CCN(C2CCCCC2)CC1 (stereo not given),14.8 µM (active)
2,CC=C(C)C(=O)O[C@H]1C(C)=C[C@]23C(=O)[C@@H](C=C(CO)[C@@H](O)[C@]12O)[C@H]1[C@@H](C[C@H]3C)C1(C)C,0.0372 µM (active)
3,CO[C@H]1C[C@@H]2CC[C@@H](C)[C@@](O)(O2)C(=O)C(=O)N2CCCC[C@@H]2C(=O)O[C@H]([C@H](C)C[C@@H]2CC[C@H](OP(C)(C)=O)[C@H](OC)C2)CC(=O)[C@H](C)C=C(C)[C@@H](O)[C@@H](OC)C(=O)[C@H](C)C[C@H](C)C=CC=CC=C1C,inactive
4,C=C1C(=O)OC(CCCCCCCC)C1C(=O)O (stereo not given),inactive
5,CCNc1cc(NC2CCC(O)CC2)nc(Nc2ccc3c(ccn3Cc3ccccc3)c2)n1 (stereo not given),23.5 µM (active)
6,OC[C@H]1O[C@@H](Oc2cc(O)cc(C=Cc3ccc(O)cc3)c2)[C@H](O)[C@@H](O)[C@H]1O,inactive
7,COc1ccc(C2CC(c3ccccc3)=NN2c2ccc(S(N)(=O)=O)cc2)cc1 (stereo not given),inactive
8,Cc1ccc([C@@H]2O[C@H](CO)[C@@H](O)[C@H](O)[C@@H]2O)cc1Cc1ccc(-c2ccc(F)cc2)s1,inactive
9,CN(C)CCC=C1c2ccccc2COc2ccc(CC(=O)O)cc21,inactive
10,CC[C@@H]1C=C(C)C[C@H](C)C[C@H](OC)[C@H]2O[C@@](O)(C(=O)C(=O)N3CCCC[C@@H]3C(=O)O[C@H](C(C)=C[C@@H]3CC[C@H](Cl)[C@H](OC)C3)[C@H](C)[C@@H](O)CC1=O)[C@H](C)C[C@H]2OC,16.6 µM (active)
11,CC(C)C(=O)Nc1ncc(-c2cc(C(F)F)nn2-c2c(Cl)cccc2Cl)s1,20.9 µM (active)
12,CO[C@H]1C[C@@H]2CC[C@@H](C)[C@@](O)(O2)C(=O)C(=O)N2CCCC[C@@H]2C(=O)O[C@H]([C@@H](C)C[C@@H]2CC[C@H](O)[C@H](OC)C2)CC(=O)[C@H](C)C=C(C)[C@@H](O)[C@@H](OC)C(=O)[C@H](C)C[C@H](C)C=CC=CC=C1C,inactive
13,NC(=O)NN=Cc1ccc([N+](=O)[O-])o1,inactive
14,CC(=O)Oc1cc2c(s1)CCN(C(C(=O)C1CC1)c1ccccc1F)C2 (stereo not given),2.64 µM (active)
15,CCCCCNC(=O)N1CCC(CN(Cc2ccc(Cl)cc2)Cc2ccc([N+](=O)[O-])s2)C1 (stereo not given),20.9 µM (active)
16,CC(C)n1nc(-c2ccc3oc(N)nc3c2)c2c(N)ncnc21,0.0023 µM (active)
